Data taken from the supplement of paper PMC6089552.
In all, about 3,200 compounds went through this assay and about 300 (9.4%) showed activity. This is one part of a sample in which actives are shown more often than they occur.

Tested on: A673/TR/shEF
Experiment: cell viability (LOESS-normalised, relative to median of negative controls) (log2 ratio); higher = more viable cells (less compound effect), active = hit call of the paper (over 3 MAD below the median)
Conditions: treatment time: 72 h
Summary of the method: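 For three days, A673/TR/shEF Ewing sarcoma cells in 384-well plates (1,500 per well) were treated with library compounds at two or more concentrations or with DMSO controls, after doxycycline had been added or withheld 24 h beforehand to induce EWS-FLI1 shRNA knockdown. Viability was read by CellTiter-Glo luminescence on an Envision reader. The data were LOESS-corrected per plate, divided by the median of negative controls and log2-transformed.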

[1] = 0.25 µM, library screen: screen1, EWS-FLI1 expression: high (no doxycycline)
[2] = 0.25 µM, library screen: screen1, EWS-FLI1 expression: low (doxycycline-induced shRNA knockdown)
[3] = 2.5 µM, library screen: screen1, EWS-FLI1 expression: high (no doxycycline)
[4] = 2.5 µM, library screen: screen1, EWS-FLI1 expression: low (doxycycline-induced shRNA knockdown)
[5] = 0.025 µM, library screen: screen2, EWS-FLI1 expression: high (no doxycycline)
[6] = 0.025 µM, library screen: screen2, EWS-FLI1 expression: low (doxycycline-induced shRNA knockdown)
[7] = 0.103 µM, library screen: screen3, EWS-FLI1 expression: high (no doxycycline)
[8] = 0.103 µM, library screen: screen3, EWS-FLI1 expression: low (doxycycline-induced shRNA knockdown)
[9] = 0.25 µM, library screen: screen2, EWS-FLI1 expression: high (no doxycycline)
[10] = 0.25 µM, library screen: screen2, EWS-FLI1 expression: low (doxycycline-induced shRNA knockdown)
[11] = 0.308 µM, library screen: screen3, EWS-FLI1 expression: high (no doxycycline)
[12] = 0.308 µM, library screen: screen3, EWS-FLI1 expression: low (doxycycline-induced shRNA knockdown)
[13] = 0.926 µM, library screen: screen3, EWS-FLI1 expression: high (no doxycycline)
[14] = 0.926 µM, library screen: screen3, EWS-FLI1 expression: low (doxycycline-induced shRNA knockdown)
[15] = 2.5 µM, library screen: screen2, EWS-FLI1 expression: high (no doxycycline)
[16] = 2.5 µM, library screen: screen2, EWS-FLI1 expression: low (doxycycline-induced shRNA knockdown)
[17] = 2.8 µM, library screen: screen3, EWS-FLI1 expression: high (no doxycycline)
[18] = 2.8 µM, library screen: screen3, EWS-FLI1 expression: low (doxycycline-induced shRNA knockdown)
[19] = 8.3 µM, library screen: screen3, EWS-FLI1 expression: high (no doxycycline)
[20] = 8.3 µM, library screen: screen3, EWS-FLI1 expression: low (doxycycline-induced shRNA knockdown)
[21] = 25 µM, library screen: screen2, EWS-FLI1 expression: high (no doxycycline)
[22] = 25 µM, library screen: screen2, EWS-FLI1 expression: low (doxycycline-induced shRNA knockdown)
[23] = 25 µM, library screen: screen3, EWS-FLI1 expression: high (no doxycycline)
[24] = 25 µM, library screen: screen3, EWS-FLI1 expression: low (doxycycline-induced shRNA knockdown)

Measured: cell viability (log2)

CC(=O)O[C@@H]1C=C[C@@]2(C)C(C[C@@H](OC(C)=O)[C@@]3(C)C4=CC(=O)O[C@@H](c5ccoc5)[C@]4(C)CCC23)C1(C)C (some centres undefined)
inactive: [1] 0.0555 | [2] 0.12 | [3] 0.1 | [4] 0.125

CC(=O)O[C@@H]1CC[C@@]2(C)C(=CC=C3[C@@H]4CC[C@H]([C@H](C)/C=C/[C@H](C)C(C)C)[C@@]4(C)CC[C@@H]32)C1
inactive: [1] 0.0486 | [2] 0.129 | [3] 0.176 | [4] 0.156

[Cl][Pt+2][Cl].[NH2-].[NH2-]
inactive: [5] 0.0701 | [6] 0.092 | [7] 0.0436 | [8] 0.101 | [1] 0.0699 | [2] 0.0806 | [9] 0.126 | [10] 0.0568 | [11] 0.119 | [12] 0.0647 | [13] 0.132 | [14] 0.00232 | [3] 0.0557 | [4] 0.0761 | [15] 0.062 | [16] 0.0651 | [17] 0.0695 | [18] 0.05 | [19] 0.0685 | [20] 0.0664 | [21] 0.079 | [22] 0.0718 | [23] 0.135 | [24] 0.0626

CC(C)CCC[C@@H](C)[C@H]1CC[C@H]2[C@@H]3CC[C@H]4C[C@@H](O)CC[C@]4(C)[C@H]3CC[C@]12C
inactive: [1] 0.0663 | [2] 0.113 | [3] 0.0848 | [4] 0.113

COC(=O)c1c(Cl)c(Cl)c(C(=O)OC)c(Cl)c1Cl
inactive: [1] 0.0653 | [2] 0.0707 | [3] 0.0863 | [4] 0.122

CC1(C)C(=O)C=C[C@@]2(C)C1CC(=O)[C@@]1(C)C3=CC(=O)O[C@@H](c4ccoc4)[C@]3(C)CCC12 (some centres undefined)
inactive: [1] 0.0432 | [2] 0.0348 | [3] 0.201 | [4] 0.163

CCOC([O-])=Nc1c[n+](N2CCOCC2)no1
inactive: [1] 0.0951 | [2] 0.0303 | [9] 0.227 | [10] 0.0663 | [3] 0.0784 | [4] 0.0384 | [15] 0.102 | [16] 0.116

CC1(C)O[C@H]2[C@H](O)C[C@](O)(C(N)=O)C[C@H]2O1
inactive: [1] -0.0199 | [2] -0.00566 | [3] 0.076 | [4] 0.0924

Oc1ccc2c(c1)OC[C@]1(O)Cc3cc(O)c(O)cc3[C@H]21
inactive: [1] 0.113 | [2] 0.129 | [3] 0.0951 | [4] 0.187

NC(C(=O)O)C(O)C(O)C(O)CO (centres undefined)
inactive: [1] 0.0607 | [2] 0.059 | [3] 0.025 | [4] 0.121

COc1ccccc1NC(=O)C1=C(C)NC(=O)NC1c1ccc(Cl)cc1 (centres undefined)
inactive: [1] 0.0563 | [2] 0.0447 | [3] 0.0428 | [4] 0.00886

O=C(CSc1nnc(Cc2ccccc2)o1)c1ccc(Cl)cc1
inactive: [1] 0.0547 | [2] 0.0748 | [3] 0.133 | [4] -0.101

C[C@H]1CC[C@@H](C(C)(C)O)CC2=C1CC[C@@H]2C
inactive: [1] -0.0585 | [2] 0.0603 | [3] 0.0212 | [4] 0.083

C[C@@H](Oc1cc(-c2cnn(C3CCNCC3)c2)cnc1N)c1c(Cl)ccc(F)c1Cl
active: [19] -0.189 | [23] -1.08
inactive: [7] 0.0466 | [8] 0.078 | [11] 0.0248 | [12] 0.0309 | [13] 0.0194 | [14] 0.0561 | [17] -0.012 | [18] 0.0202 | [20] 0.0761 | [24] -0.0839

COC(=O)C1=C(C)N=c2sc(=Cc3cccs3)c(=O)n2C1c1ccc(OC)cc1 (centres undefined)
inactive: [1] 0.0442 | [2] 0.034 | [3] 0.0701 | [4] 0.111

CNC(=O)c1cc2c(cn1)[nH]c1ccccc12
inactive: [9] 0.143 | [10] 0.0456 | [15] 0.152 | [16] 0.0711

CNC(=O)c1ccccc1Sc1ccc2c(/C=C/c3ccccn3)n[nH]c2c1
inactive: [7] -0.00228 | [8] 0.0386 | [11] 0.0978 | [12] 0.044 | [13] 0.0712 | [14] 0.145 | [17] 0.0241 | [18] 0.188 | [20] 0.195 | [24] -0.0147
active: [19] -0.181 | [23] -0.513

CC(C)=CCC[C@@H](C)[C@H]1CC[C@@]2(C)C3=C(CC[C@]12C)[C@@]1(C)CC[C@H](O)C(C)(C)[C@@H]1CC3
inactive: [1] 0.101 | [2] -0.00557 | [3] 0.158 | [4] 0.0178

O=C(O)CCCCCCCn1ccnc1
inactive: [1] 0.124 | [2] 0.0433 | [3] 0.168 | [4] 0.0749

CC1=C(Cl)C(O)=C(Cl)C(=O)C12Oc1cc(O)c(Cl)c(C)c1C2=O (centres undefined)
inactive: [1] 0.065 | [2] 0.0174 | [3] 0.111 | [4] 0.157

CC(=O)OC12CCCC(C)(CCC3C1CC3(C)C)C2 (centres undefined)
inactive: [1] 0.0248 | [2] -0.0723 | [3] 0.116 | [4] -0.0213

CC(=O)OC1(C)CCC23CC1C(C)(C)[C@@H]2CC[C@H]3C (some centres undefined)
inactive: [1] 0.0148 | [2] 0.0289 | [3] 0.15 | [4] 0.0585

Cc1nc(N)sc1-c1ccnc(Nc2ccc(N3CCOCC3)cc2)n1
active: [17] -0.219 | [19] -0.377 | [23] -0.478 | [24] -0.719
inactive: [7] 0.0411 | [8] 0.00948 | [11] 0.0424 | [12] 0.0424 | [13] -0.0206 | [14] 0.0867 | [18] 0.0313 | [20] -0.083

COc1cccc(CN2CCN(Cc3cccc([N+](=O)[O-])c3)CC2)c1
inactive: [1] 0.0814 | [2] 0.112

CC(C)c1c(O)ccc2c1CC[C@H]1[C@@](C)(CO)CCC[C@]21C
inactive: [1] 0.0632 | [2] 0.204 | [3] 0.124 | [4] 0.239

COC(=O)Nc1nc2ccc(Sc3ccccc3)cc2[nH]1
active: [17] -0.667 | [19] -1.42 | [20] -0.611 | [21] -2.26 | [22] -0.937 | [23] -1.77 | [24] -0.629
inactive: [5] 0.076 | [6] 0.0311 | [7] 0.039 | [8] 0.0842 | [1] 0.0605 | [2] 0.108 | [9] 0.237 | [10] 0.0195 | [11] 0.0857 | [12] 0.103 | [13] 0.0228 | [14] 0.0229 | [3] 0.101 | [4] 0.0874 | [15] 0.103 | [16] 0.0543 | [18] -0.0556

CC(C(=O)O)c1cccc(C(=O)c2ccccc2)c1 (centres undefined)
inactive: [7] 0.106 | [8] 0.0412 | [1] 0.12 | [2] -0.0201 | [9] 0.204 | [10] 0.13 | [11] 0.093 | [12] 0.102 | [13] 0.0295 | [14] 0.058 | [3] 0.103 | [4] 0.0158 | [15] 0.122 | [16] 0.173 | [17] 0.145 | [18] 0.11 | [19] 0.0932 | [20] 0.0536 | [23] 0.0365 | [24] 0.131

CC(C(=O)O)c1ccc(C(=O)c2cccs2)cc1 (centres undefined)
inactive: [1] 0.0835 | [2] 0.0129 | [3] 0.155 | [4] -0.0021

COC(=O)Nc1nc2ccc(C(=O)c3ccccc3)cc2[nH]1
inactive: [5] 0.179 | [6] 0.0844 | [1] 0.0977 | [2] 0.025 | [9] 0.114 | [10] 0.0886
active: [3] -1.65 | [4] -0.988 | [15] -2.05 | [16] -0.641 | [21] -3.34 | [22] -1

COc1ccc(NC(=O)/C(=C/c2cccs2)NC(=O)c2cccs2)cc1
inactive: [1] 0.0675 | [2] 0.0437 | [3] 0.0662 | [4] 0.0201

COC(=O)c1ccccc1
inactive: [1] 0.0726 | [2] 0.05 | [3] 0.155 | [4] 0.0447

COC(=O)Nc1nc2ccc(C(=O)c3cccs3)cc2[nH]1
active: [1] -0.83 | [2] -0.22 | [9] -1.12 | [10] -0.105 | [3] -3.46 | [4] -1.25 | [15] -2.04 | [16] -0.699

CC(=O)O[C@H]1C[C@@H](OC(C)=O)C(C)(C)C2CC(=O)[C@]3(C)C(CC[C@@]4(C)[C@H](C(=O)O)OC(=O)C5OC543)[C@]21C (some centres undefined)
inactive: [1] 0.123 | [2] 0.114 | [3] 0.0482 | [4] 0.118

CCC(=O)NCC1OC(n2cnc3c(NCc4ccccc4)ncnc32)C(O)C1O (centres undefined)
inactive: [9] 0.0412 | [10] 0.0737 | [15] 0.224 | [16] 0.113

COC(=O)C[C@H]1C(C)(C)C(=O)[C@@H]2CC3=C4CC(OC)O[C@@H](c5ccoc5)[C@]4(C)CCC3[C@@]1(C)C2=O (some centres undefined)
inactive: [1] 0.115 | [2] 0.14 | [3] 0.0882 | [4] 0.172
